# Measurements reported in PubChem BioAssay AID1347417 (National Center for Advancing Translational Sciences (NCATS), 2020).
# The whole screen tested about 120,000 compounds, of which about 5,300 (4.4%) were called active. Roughly 22% stayed inconclusive and do not appear here. The sample holds actives, similar compounds and a random draw of the others, so the mix is not that of the screen. Calls follow the shape of the dose curve; as a rule, active = well fitted inhibition curve with a large enough effect; inconclusive = small, poorly fitted or top-dose-only effect; inactive = no such curve, though single readings can be large or run the other way.
# Test: qHTS Primary assay for Inhibitors of Plasmodium falciparum Dd2 growth in vitro; also: nearly all actives have a fitted effect of over 65% in size;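 as to activity, negative = inhibition: plate controls were DMSO vehicle for no effect and reference drug for full effect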
# Details: P. falciparum Dd2 growth, SYBR Green, 72 h; series mostly up to 28.9 µM; activity, negative = inhibition: at the top concentration
# Summary of the method: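 Readout: SYBR Green fluorescence, 485 nm excitation, 535 nm emission, after ~16 h lysis at 37C. Before that, Dd2-infected red cells (2.5% hematocrit) grew 72 h with compound, 29 uM top final concentration.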
# Potency is read from the fitted curve at half-maximal effect.
SMILES,"activity, negative = inhibition",Potency,outcome
CCN(Cc1ccccc1)C(=O)CCS(=O)(=O)c1ccc2c(c1)oc(=O)n2C,–,–,inactive
CO[C@H]1[C@H](NC(=O)c2cnc3ccccc3c2)c2ccccc2C12CCNCC2,-5.04% (inactive),–,–
COc1ccc(N2CCN(C(=O)c3c(C)oc4nc(C)nc(N5CCCC5)c34)CC2)cc1,–,–,inactive
c1cc(CN2CCCCCC2)cc(-c2nc(C3CCOC3)no2)c1 (centres undefined),–,8.91 µM (active),–
O=C(c1ccncc1)N1CCC(C2CCN(Cc3cccc(F)c3F)CC2)C1 (centres undefined),0.365% (inactive),–,–
Cc1ccc(N(CC(=O)NCC(C)c2ccccc2)S(=O)(=O)N(C)C)cc1 (centres undefined),24.7% (inactive),–,–
CC1(C)[C@H](Cc2cc(CC3CCCCC3)on2)C[C@@H]1NC(=O)C1CCC1,–,11.2 µM (active),–
CCOc1ccc(CCNC(=O)c2ccc3c(c2)sc2nc(-c4ccc(F)cc4)cn23)cc1OCC,–,5.62 µM (active),–
CC(C)S(=O)(=O)c1oc(-c2ccc(F)cc2)nc1S(=O)(=O)c1ccc(F)cc1,–,11.2 µM (active),–
CCN1C(=O)CCN(C(=O)N(C)C)CC12CCOCC2,30.6% (inactive),–,–
CCOC(=O)c1[nH]ncc1C1CC(=O)Nc2c1cnn2Cc1cccnc1 (centres undefined),-9.38% (inactive),–,–
COc1cccc(NC(=O)CN2C(=O)c3ccccc3Sc3ncccc32)c1,-15.6% (inactive),–,–
O=C(CCNc1c(-c2ccccc2)nc2cnccn12)N1CCC(N2CCCCC2)CC1,–,–,inactive
O=C(CCC1CCCN(S(=O)(=O)c2ccc(F)cc2)C1)NC1CCS(=O)(=O)C1 (centres undefined),1.2% (inactive),–,–
Cc1nc(CCNC(=O)C2CCCN(c3nc(-c4ccccc4)nc4c3CCC4)C2)n[nH]1 (centres undefined),-18.7% (inactive),–,–
NCc1ccc(-c2cncnc2)cc1,0.276% [at 44.1 µM] (inactive),–,–
CC(=O)c1c(C)nn(CC(=O)N2C[C@H](O)[C@@H](N3CCC(O)CC3)C2)c1C,11% (inactive),–,–
Cc1cccc(CN2CCCN(Cc3ccncc3)C(c3ccccc3)CC(=O)NCC2)c1 (centres undefined),–,1.26 µM (active),–
COc1cccc(CN2Cc3nc(Nc4cccc(F)c4)ccc3OCC2=O)c1,-23.1% [at 44.1 µM] (inactive),–,–
C[C@H](C(=O)N1Cc2ccccc2CC2(CCN(Cc3ccncc3)CC2)C1)c1ccccc1,–,11.2 µM (active),–
CC(C)(C)c1ccnc(N[C@H]2CO[C@H]3[C@@H]2OC[C@H]3OC(=O)Nc2cccc(C(F)(F)F)c2)n1,-5.75% (inactive),–,–
Cc1cc(=O)n(CC(=O)Nc2cccc([N+](=O)[O-])c2)c(-n2nc(C)cc2C)n1,10.6% (inactive),–,–
CN(Cc1ccccc1)C[C@H]1CN2CC[C@H]1C[C@@H]2CNC(=O)Nc1ccsc1,–,10 µM (active),–
CCOC(=O)c1c(NC(=O)c2ccc(S(=O)(=O)N3CCCC(C)C3)cc2)sc2c1CCN(C(C)C)C2 (centres undefined),–,7.94 µM (active),–

SMILES,"activity, negative = inhibition",Potency,outcome
Cc1ccc(C(=O)N2CCC(CCC(=O)NC3CCCCC3)CC2)cc1,-9.5% (inactive),–,–
COC(=O)c1cccc(NC(=O)N2CCC3(CCC(=O)N(Cc4ccccc4)CC3)CC2)c1,-19.1% (inactive),–,–
CCCNC(=O)[C@@H]1Cc2cn(Cc3cc(C)on3)c3cccc(c23)[C@H](CC(C)C)N1,-0.167% [at 44.1 µM] (inactive),–,–
O=Cc1cccc(N2CCN(C(=O)N3CCCC3)CC2=O)c1,–,–,inactive
COc1c(F)cccc1CN1CCOc2cc([S+](=O)([O-])N(C)C)ccc2C1,–,–,inactive [at 44.1 µM]
O=C(C1CC1)N1CCc2cc(Br)cc(S(=O)(=O)N3CCN(c4ccccc4F)CC3)c21,–,–,inactive
Cc1ccc(C)c(N2CCN(CCCNC(=O)Nc3ccc(Cl)cc3)CC2)c1,–,10 µM (active),–
CCCCN1C(=O)c2ccccc2C(C(=O)NCCCOC)C12CCCCC2 (centres undefined),-7.88% (inactive),–,–
CCn1cc(-c2ccc(C)cc2)cc1C(=O)NCc1cccnc1,-8.65% (inactive),–,–
Cc1cc2nc3n(c(=O)c2n1CC(=O)NCc1ccccc1Cl)CCCC3,12.7% (inactive),–,–
COc1ccc(N2C(=O)C3(CCCCC3)C2C(=O)NCCc2ccncc2)cc1 (centres undefined),9.99% (inactive),–,–
CCC1=Nc2cc(C(=O)NCCCOC(C)C)ccc2Sc2ccc(C)cc21,–,12.6 µM (active),–
CC1=Nc2cc(C(=O)NCc3ccc(C)cc3)ccc2Sc2ccc(Cl)cc21,-2.44% (inactive),–,–
CC(C)=CCC1(CO)CCCN(Cc2ccccc2OCCO)C1 (centres undefined),–,12.6 µM (active),–
O=C(Nc1ccc(F)cc1F)c1ccc2c(c1)n(Cc1cccc(F)c1)c(=O)c1ccnn12,–,–,inactive
Cc1ccc(NC(=O)N2CCc3[nH]c4ccc(F)cc4c3C2)cc1C,–,–,inactive
c1ccc2c(c1)CNC1(CCN(Cc3cccc4ccccc34)CC1)CO2,–,2 µM (active),–
Cc1ccc(CSc2oc(-c3cccs3)nc2S(=O)(=O)c2ccc(C)cc2)cc1,8.49% (inactive),–,–
Cc1ccc(NC(=O)CN2c3ccccc3S(=O)(=O)c3ccccc32)cc1F,-2.41% (inactive),–,–
CC(C)CN1C(=O)c2ccccc2C(C(=O)NCc2ccccn2)C12CCCC2 (centres undefined),-1.43% (inactive),–,–
CCOC(=O)c1ccc(NC(=O)Cn2ccn3nc(-c4ccccc4)c(CO)c3c2=O)cc1,-13.6% (inactive),–,–
O=C(NCCc1noc(C2CC2)n1)c1ccc2c(c1)OCO2,19.1% (inactive),–,–
COc1ccc(CCNC(=O)c2c3c(nc4ccccc24)C(=O)N(C2CCCCC2)C3)cc1OC,23.2% (inactive),–,–
COc1cccc(-c2n[nH]c3c2C(c2cccc(O)c2)N(C)C3=O)c1 (centres undefined),-21.5% (inactive),–,–

SMILES,"activity, negative = inhibition",Potency,outcome
CCC1Oc2ccc(NC(=O)c3cccs3)cc2CN(Cc2ccc(F)cc2)C1=O (centres undefined),-11.1% (inactive),–,–
CCNC(=O)N[C@H]1C[C@@H](Cc2cc(CC(C)C)on2)C1(C)C,–,–,inactive; activator [at 44.1 µM]
COC1C(=O)N(CC2CC2)C12CCN(C(=O)NC1CCCCC1)CC2 (centres undefined),-18.9% (inactive),–,–
O=C1[C@@H]2C[C@@H](O)CN2C2(CN(Cc3ccc(OC(F)(F)F)cc3)C2)C(=O)N1Cc1ccccc1Cl,-3.76% (inactive),–,–
CCCN(CC1CCOC1)S(=O)(=O)c1ccc2c(c1)CCCC2 (centres undefined),7.48% [at 5.79 µM] (inactive),–,–
CCC(CC)C(=O)N[C@H]1C[C@@H](Cc2cc(COc3ccccc3)on2)C1(C)C,–,–,inactive [at 44.1 µM]
C=C[C@H]1CN2CC[C@H]1C[C@@H]2CNCc1ccc(C(F)(F)F)cc1,–,2.24 µM (active),–
O=C(Cn1nc2c(cc1=O)CCCCC2)Nc1nc(-c2ccncc2)cs1,-14.3% (inactive),–,–
Cc1cccc(Nc2cc(C)nc(-n3nc(C)cc3C)n2)c1,–,5.62 µM (active),–
C[C@@H](NC(=O)C[C@@H]1[C@H](O)CC[C@@H]2[C@](C)(CO)[C@H](O)CC[C@]21C)c1ccccc1,17.5% [at 44.1 µM] (inactive),–,–
O=C(c1ccc(OC(F)(F)F)cc1)N1CCC(n2cc(-c3nc(C4CC4)no3)nn2)C1 (centres undefined),-8.12% (inactive),–,–
CSc1oc(-c2cccs2)nc1S(=O)(=O)c1ccc(Br)cc1,6.08% (inactive),–,–
N#Cc1ccc(C(=O)Nc2ccc3n(c2=O)C[C@H]2C[C@@H]3CN(C(=O)NC3CCCCC3)C2)cc1,-19.6% (inactive),–,–
COc1cc2c(cc1OCc1ccncc1)NC(=O)C21CCN(c2ncccn2)CC1,–,–,inactive [at 44.1 µM]
CN1Cc2c(cc(N3CCOCC3)nc2-c2cccc(F)c2)C1=O,–,–,inactive
CCc1ccc(NC(=O)c2cc(S(=O)(=O)NC3CCCCCC3)ccc2F)cc1,–,7.94 µM (active),–
C[S+](=O)([O-])N1CC2ON=C(C(=O)N3CCCC3)C2C1 (centres undefined),10.8% [at 44.1 µM] (inactive),–,–
COc1ccc(N2CCN(C(=O)c3ccc4c(Cl)c5c(nc4c3)CCCC5)CC2)cc1,–,–,inactive
O=C(NCc1ccccc1)[C@@H]1C[C@@H](c2ccc(F)cc2)N([S+](=O)([O-])c2cccnc2)C1,–,–,inactive [at 44.1 µM]
CCOC(=O)C1=CN(CC(=O)Nc2cccc(C(C)C)c2)S(=O)(=O)N=C1C,–,–,inactive
COc1cccc(NC(=O)Nc2ccc3c(c2)N(C)C(=O)c2ccccc2S3)c1,–,12.6 µM (active),–
COc1ccc(-c2cc(-c3ccccc3)nc3c2COc2ccc(Cl)cc2-3)cc1,–,–,inactive; activator; fitted 0.4467 uM
Cc1cc(C)cc(C(=O)N2CC(c3nnc(-c4ccncc4)o3)C3(CCOCC3)C2)c1 (centres undefined),-28.2% (inactive),–,–
COc1cc(CNCc2ccc(C)c(F)c2F)ccc1OCC(O)CN1CCC(O)CC1 (centres undefined),-45.4% (inactive),–,–

SMILES,"activity, negative = inhibition",Potency,outcome
CN(Cc1cccnc1)c1nc2c(c(=O)[nH]1)CCN(Cc1cc(F)ccc1F)CC2,14.7% [at 5.79 µM] (inactive),–,–
CN1CCC2(C1)CN(CC1CC1)c1ccc(C(=O)NC3CC3)cc12 (centres undefined),–,–,inactive [at 44.1 µM]
CS(=O)(=O)N1CCCN(C(=O)Cc2cccc(F)c2)CCNC(=O)CC1c1ccccc1 (centres undefined),-1.53% (inactive),–,–
NC(=O)c1ccc(NC(=O)C2CC(=O)N(c3n[nH]c4cccc(F)c34)C2)cc1 (centres undefined),10.2% (inactive),–,–
Cc1ccccc1C(=O)NCc1nnc2ccc(-c3ccccc3)nn12,-7.27% (inactive),–,–
O=C(N1CCCC1)N1CCCC(c2nnc3n2CCNC3)C1 (centres undefined),10.1% (inactive),–,–
CCOC(=O)C1CCCN(C(=O)Cc2ccc(N(Cc3cccc(F)c3)C(=O)c3ccco3)cc2)C1 (centres undefined),–,3.98 µM (active),–
O=C1CCNCCCOCCN1,15.7% (inactive),–,–
Cc1ccccc1CNC(=O)C1CCCN(Cc2cccnc2)CCC(=O)NCC1 (centres undefined),-19.7% (inactive),–,–
Cc1ccc(NC(=O)Cn2c(-c3ccc(Cl)cc3)nc(C)c(CCO)c2=O)cc1C,-20.1% (inactive),–,–
O=C(NC(C(=O)N1CCCCC1)C1CCN(C(=O)c2ccc(Cl)cc2)CC1)c1ccccc1 (centres undefined),–,5.01 µM (active),–
CCCn1c2ccccc2c2cnn(CC(=O)N(CC)c3cc(C)ccc3C)c(=O)c21,28.1% (inactive),–,–
COc1cc2nc(SCC(=O)Nc3ccccc3F)n3nc(-c4ccccc4)nc3c2cc1OC,-5.43% (inactive),–,–
O=C(CN1CCCC1=O)NC1CCCc2nc(-c3ccccc3)ncc21 (centres undefined),-6.14% (inactive),–,–
CNC(=O)[C@H]1C[C@H](Oc2ccccc2)CN1C(=O)c1ccccc1,-11% (inactive),–,–
CCOC(=O)C1CCN(C(=O)CSc2c3c(nc4ccc(Cl)cc24)CCCC3)CC1,–,14.1 µM (active),–
COc1ccc(C(=O)N2CCOC3(CCN(C(=O)c4c(C)noc4C)CC3)C2)cc1,38.2% (inactive),–,–
CCOC(=O)c1ccc(NC(=O)CCS(=O)(=O)c2ccc(C)cc2)cc1,3.65% (inactive),–,–
O=C(CC1CCCN(c2cnn(CC3CC3)c(=O)c2)C1)NCc1cc(F)cc(F)c1 (centres undefined),–,–,inactive
CCNC(=O)N1CCCC1c1noc(CCC(=O)NCCc2nc3ccccc3[nH]2)n1 (centres undefined),–,–,inactive
Cc1cccc(C)c1NC(=O)Cn1ccn2nc(-c3ccccc3)c(CO)c2c1=O,29.5% (inactive),–,–
COc1ccc(NC(=O)C2CCCN(S(=O)(=O)c3cccc4nonc34)C2)cc1Cl (centres undefined),–,–,inactive
